PubChem BioAssay (EPA / NIEHS)
The source made the active and inactive calls. How the source made its calls: active means hit-call score of the fitted dose curve at least 0.9, where 1 is the maximum; inactive means score below 0.9.

experiment: ATG_TGFb_CIS: Attagene CIS-FACTORIAL HepG2 Assay for human Transforming Growth Factor (TGF) (AID 2282967); settings: HepG2 Attagene CIS TGFb reporter, mRNA transcription; actives raise or lower the signal
Procedure: ATG_CIS is a cell-based, multiplexed-readout assay that uses HepG2, a human liver cell line, with measurements taken at 24 hours after chemical dosing in a 24-well plate.ATG_TGFb_CIS is one of 52 assay component(s) measured or calculated from the ATG_CIS assay. It is designed to make measurements of mRNA induction, a form of inducible reporter, as detected with fluorescence intensity signals by Reverse transcription polymerase chain reaction (RT-PCR) and Capillary electrophoresis technology.Data from the assay component ATG_TGFb_CIS was analyzed into 1 assay endpoint. This assay endpoint, ATG_TGFb_CIS, was analyzed with bidirectional fitting relative to DMSO as the negative control and baseline of activity. Using a type of inducible reporter, measures of mRNA for gain or loss-of-signal activity can be used to understand the reporter gene at the transcription factor-level as they relate to the gene TGFB1. Furthermore, this assay endpoint can be referred to as a primary readout, because this assay has produced multiple assay endpoints where this one serves a reporter gene function. To generalize the intended target to other relatable targets, this assay endpoint is annotated to the growth factor intended target family, where the subfamily is transforming growth factor beta.
Human liver HepG2 cells are transiently transfected with multiple reporter transcription units (MRTUs) in 6-well plates using FuGene 6 reagent (Roche; 3 ml FuGene/1 mg DNA). The MRTU constructs are regulated by a cis-regulating element (promoter). […] A major difference between the CIS and TRANS system is that in CIS activities of endogenous TFs are measured, whereas the TRANS assay evaluates changes in activities of exogenous, chimeric NR-Gal4 proteins. […] At the end of 24 hour incubation, total RNA was isolated using TriZol reagent (Invitrogen). The isolated RNA is then reverse-transcribed using oligo(dT) primer and Mo-MLV reverse transcriptase (Invitrogen) with DNAse I (Ambion) treatment for 30 min. The one-tenth of the produced cDNA was amplified by PCR using Taq DNA polymerase (Invitrogen) and two reporter sequence-specific primers. The PCR products were fluorescently labeled by primer extension with 6-arboxyfluorescein (6-FAM) 5'-labeled reporter sequence-specific primer (2 min at 95 C, 20 s at 68 C and 10 min at 72 C) and these products were digested with 5U of HpaI (New England Biolabs) for 2h at 37 C. The fragments were purified using Qiaquick PCR columns (Qiagen), analyzed on an ABI 3130xL genetic analyzer (Applied Biosystems) with peak positions identified by using a set of X-rhodamine (ROX)-labeled MapMarker1000 molecular weight standards (BioVentures). The raw capillary electrophoresis data was processed using Attagraph software (Attagene).

Row | SMILES | outcome
1 | CCCCCCCCCCCCC[N+](C)(C)Cc1ccccc1 | inactive
2 | Brc1ccccn1 | inactive
3 | O=C(Cl)c1ccc(Cl)cc1Cl | inactive
4 | Cc1cc(=O)[nH]c(C(C)C)n1 | inactive
5 | O=C1OC(=O)c2ccc3c4c(ccc1c24)C(=O)OC3=O | inactive
6 | CCN=C1C=CC(=C(c2ccc(N(CC)CC)cc2)c2ccc(N(CC)CC)cc2)c2ccccc21 | inactive
7 | OCC(F)(F)C(F)(F)C(F)(F)CO | inactive
8 | OCC1CCCO1 (stereo not given) | inactive
9 | F[Si-2](F)(F)(F)(F)F | inactive
10 | Cc1ccc2c(c1)OCC(=O)CO2 | inactive
11 | CCN(CC)c1ccc(N=Nc2ccccc2)cc1 | inactive
12 | CN(C(=O)C(F)(F)C(F)(F)C(F)(F)F)[Si](C)(C)C | inactive
13 | O=S(=O)(Cl)C(F)(F)C(F)(F)C(F)(F)C(F)(F)C(F)(F)C(F)(F)C(F)(F)C(F)(F)F | inactive
14 | CCOC(=O)CC(=O)C(F)(F)C(F)(F)F | inactive
15 | FC(F)(F)C(F)(F)C(F)(F)C(F)(F)C(F)(F)C(F)(F)CC[Si](Cl)(Cl)Cl | inactive
16 | Nc1cccnc1N | inactive
17 | CCC/C=C/CO | inactive
18 | CO[Si](C)(CCC(F)(F)C(F)(F)C(F)(F)C(F)(F)C(F)(F)C(F)(F)F)OC | inactive
19 | CC(C)(C)c1cc(CCC(=O)NCCCCCCNC(=O)CCc2cc(C(C)(C)C)c(O)c(C(C)(C)C)c2)cc(C(C)(C)C)c1O | inactive
20 | Cc1ccc(O)cn1 | inactive

Row | SMILES | outcome
21 | NC(=O)C(F)(F)C(F)(F)C(F)(F)C(F)F | inactive
22 | FC(F)(F)C(F)(F)C(F)(F)CC1CO1 (stereo not given) | inactive
23 | CCCCCCCC/C=C\CCCCCCCC(=O)N(C)CC(=O)O | inactive
24 | Cc1cc(C)c(O)c(C(C)(C)C)c1 | inactive
25 | CCCCCC/C=C/CCCCCCCC(=O)O | inactive
26 | Cc1cccc(C)n1 | inactive
27 | OC(O)C(F)(F)C(F)(F)F | inactive
28 | CC(C)OC(=O)COc1ccc(Cl)cc1Cl | inactive
29 | CCN=c1cc2oc3cc(NCC)c(C)cc3c(-c3ccccc3C(=O)OCC)c-2cc1C | inactive
30 | COC(=O)c1ccc(C=O)cc1 | inactive
31 | CCc1cc(Cc2cc(CC)c(N)c(CC)c2)cc(CC)c1N | inactive
32 | C=CC(=O)OCC(F)(F)C(F)(F)C(F)(F)C(F)(F)C(F)(F)C(F)(F)C(F)(F)C(F)F | inactive
33 | C=CC(=O)OCCC(F)(F)C(F)(F)C(F)(F)C(F)(F)F | inactive
34 | NCC(F)(F)C(F)(F)C(F)(F)C(F)(F)C(F)(F)C(F)(F)C(F)(F)C(F)(F)F | inactive
35 | Brc1nc2ccccc2s1 | inactive
36 | c1ccc(C[P+](c2ccccc2)(c2ccccc2)c2ccccc2)cc1 | inactive
37 | CC(C)(C)C(=O)C1C(=O)c2ccccc2C1=O | inactive
38 | C[Si](Cl)(Cl)CCC(F)(F)C(F)(F)C(F)(F)C(F)(F)C(F)(F)C(F)(F)F | inactive
39 | CSc1ccc(Cl)cc1 | inactive
40 | CC(C)Nc1ccc(NC(C)C)c2c1C(=O)c1ccccc1C2=O | inactive
